# From article PMC4336329 (PLoS ONE, 2015)
# Hit rate of the full screen: of about 310,000 compounds, about 14,000 (4.5%) showed an effect of 50% or more. Effects have a minus sign here. The list comes from a sample in which strong results are over-represented; it also holds similar structures and randomly drawn compounds.
# Biological target: human ether-à-go-go-related gene (hERG) potassium channel (human, UniProt Q12809)
# Test: primary screen, population patch clamp on CHO cells stably expressing hERG; higher = less effect of the substance
# 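Also: peak tail current of the secondary pulse compared with the same well before compound.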
# Chain of human ether-à-go-go-related gene (hERG) potassium channel (Q12809 whole entry, looked up): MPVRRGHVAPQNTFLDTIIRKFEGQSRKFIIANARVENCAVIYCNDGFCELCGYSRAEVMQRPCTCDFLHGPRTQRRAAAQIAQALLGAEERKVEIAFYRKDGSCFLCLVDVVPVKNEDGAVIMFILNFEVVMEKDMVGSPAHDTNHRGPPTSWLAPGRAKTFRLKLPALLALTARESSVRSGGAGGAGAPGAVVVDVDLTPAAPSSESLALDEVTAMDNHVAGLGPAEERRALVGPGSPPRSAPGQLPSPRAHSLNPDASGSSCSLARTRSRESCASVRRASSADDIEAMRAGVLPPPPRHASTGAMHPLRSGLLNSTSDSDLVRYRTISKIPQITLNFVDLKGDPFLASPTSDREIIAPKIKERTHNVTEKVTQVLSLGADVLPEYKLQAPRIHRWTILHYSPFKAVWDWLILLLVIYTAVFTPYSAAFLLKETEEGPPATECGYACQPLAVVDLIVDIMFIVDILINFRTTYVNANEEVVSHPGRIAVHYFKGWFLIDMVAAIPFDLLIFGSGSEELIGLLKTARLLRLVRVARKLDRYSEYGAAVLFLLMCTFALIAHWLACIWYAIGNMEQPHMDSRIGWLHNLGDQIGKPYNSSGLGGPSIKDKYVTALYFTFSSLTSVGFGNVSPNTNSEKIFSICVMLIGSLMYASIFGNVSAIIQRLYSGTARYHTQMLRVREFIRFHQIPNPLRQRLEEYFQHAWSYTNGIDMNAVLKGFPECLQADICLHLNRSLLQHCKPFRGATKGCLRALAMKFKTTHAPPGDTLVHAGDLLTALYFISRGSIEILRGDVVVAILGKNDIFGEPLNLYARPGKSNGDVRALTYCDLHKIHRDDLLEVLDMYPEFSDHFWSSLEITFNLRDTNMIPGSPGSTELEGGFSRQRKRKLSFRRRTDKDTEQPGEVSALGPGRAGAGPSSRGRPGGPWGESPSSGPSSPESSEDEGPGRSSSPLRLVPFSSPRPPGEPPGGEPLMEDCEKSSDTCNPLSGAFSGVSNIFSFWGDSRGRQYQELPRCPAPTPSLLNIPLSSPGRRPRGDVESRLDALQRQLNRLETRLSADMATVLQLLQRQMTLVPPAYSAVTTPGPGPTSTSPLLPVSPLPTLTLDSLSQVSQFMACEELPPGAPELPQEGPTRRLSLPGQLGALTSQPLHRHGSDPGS
row,Structure (SMILES),"hERG current change (%, negative = inhibition) at 10uM [%]"
1,CCOc1ccc2c(c1)C(N(CCN1CCOCC1)C(=S)Nc1ccccc1OC)CC(C)(C)O2 (centres unmarked),-24.9
2,O=C(COC(=O)C1CCN(S(=O)(=O)c2cccs2)CC1)c1ccccc1,20.6
3,O=C(CN(c1ccccc1)S(=O)(=O)c1ccccc1[N+](=O)[O-])Nc1cccnc1,-21.1
4,CCN(CC)S(=O)(=O)c1ccc(N2CCOCC2)c(NC(=O)Cc2ccccc2)c1,-36.2
5,O=C(CCCCCNC(=O)N1CCn2c1nc1ccccc12)NCCc1ccccc1,9.42
6,Cc1cc(N2CCC(C)CC2)nc(-n2nc(C)cc2C)n1,-30.3
7,CCOC(=O)CON1C(=O)c2ccccc2C1=O,-5.5
8,COc1ccc(S(=O)(=O)N(C)C)cc1NC(C)C(=O)Nc1cccc(C#N)c1 (centres unmarked),-23.5
9,O=C(NCc1ccc2c(c1)OCO2)C1CCCN1C(=O)Nc1cccc(Cl)c1 (centres unmarked),-25.4
10,O=C(O)c1ccccc1CSc1nnnn1-c1ccccc1,12.6
11,COc1ccc(-c2nnc(CSc3nc4ccccc4c(=O)n3C)o2)cc1OC,-4.89
12,Cc1ccc(NS(=O)(=O)c2ccc(C(=O)NCc3ccccn3)cc2)cc1,18.8
13,CCN1CCCC(NC(=O)c2cc([N+](=O)[O-])ccc2OC)C1.Cl.O (centres unmarked),-11.8
14,CC(=O)CCC(=O)N1CCCC(N2CCN(c3cccc(Cl)c3)CC2)C1 (centres unmarked),-2.63
15,C/C(CCc1ccc2c(c1)OCO2)=N\NC(=S)NC(C)C,-59.4
16,Cc1nc2c(-c3ccccc3)cnn2c(N2CCOCC2)c1C,11.8
17,Cc1cc(NC(=O)c2ccc(Br)c(S(=O)(=O)N3CCCC3)c2)no1,0.115
18,COc1c(C)cc(C(=O)C2CCCN(C(=O)c3cc(C)nc(C)n3)C2)cc1C (centres unmarked),7.89
19,CCOC(=O)c1nc2nc(C)c(Cl)c(=O)n2[nH]1,0.341
20,S=C(NCc1ccc(Cl)cc1)N1CCN(c2ccccn2)CC1,-23.9
21,Cc1[nH]n(-c2ccccc2)c(=O)c1/C=N/NC(=O)c1cccc(F)c1,20.1
22,Cc1ccc(C(=O)c2ccccc2C(=O)OCC(=O)NC(C)(C)C)cc1,-0.829
23,COc1ccc(C(=O)Nc2ncc(C)s2)cc1S(=O)(=O)N1CCOCC1,-56.2

row,Structure (SMILES),"hERG current change (%, negative = inhibition) at 10uM [%]"
1,O=C(NC(=S)Nc1ccccc1N1CCCCC1)c1cccs1,6.21
2,CCc1noc(C)c1C(=O)N1CCCSC1=Nc1ccccc1OC,-8.77
3,COc1cccc(C(=O)NC2CCN(CC(=O)Nc3cccc(C)c3C)CC2)c1,32.2
4,CCCn1c(CN2CCCCC2CC)nc2c1c(=O)n(C)c(=O)n2C (centres unmarked),-5.14
5,Cc1ccc(CN2CCC(N3CCC(C(=O)NCC4CCCO4)CC3)CC2)o1 (centres unmarked),-4.02
6,O=C(NCCN1CCOCC1)c1cc2cc([N+](=O)[O-])ccc2s1,-63.3
7,Cc1ccccc1N1CC(O)(c2cccs2)[N+]2=C1CCCC2.[Br-] (centres unmarked),-25.9
8,COc1cccc(-c2ccc3ncnc(NCc4cccc(C)c4)c3c2)c1,-0.57
9,CCCCn1c(=O)c(C(=O)Nc2ccccc2S(N)(=O)=O)c(O)c2ccccc21,-12.3
10,Cl.O=c1cc(-c2ccccc2)[nH]n1-c1nc2ccccc2[nH]1,7.02
11,CN(CC(=O)Nc1ccc(N2CCOCC2)cc1)CC(=O)Nc1cccc(C#N)c1,-13.9
12,COc1cc(NC(=O)C23CC4CC(C2)CC(n2nnc(C)n2)(C4)C3)c(OC)cc1Cl,4.76
13,CN1CCN(CC(O)COC(c2ccc(Cl)cc2)c2ccc(Cl)cc2)CC1.Cl (centres unmarked),-69.3
14,O=C(Cc1ccccc1)NC(=S)Nc1ccc(OC(F)F)cc1,-2.31
15,Cc1ccc2[nH]c3c(c2c1)CN(C(=O)CN1CCN(Cc2ccc4c(c2)OCO4)CC1)CC3,-54.8
16,COc1ccc(OC)c(CN2CCN(Cc3cc(=O)oc4cc(O)ccc34)CC2)c1,-74.8
17,CC(C(=O)c1ccc(-c2ccccc2)cc1)[n+]1ccccc1.[Br-] (centres unmarked),2.72
18,Cc1ccc(-c2cc(C(=O)N3CCCc4ccccc43)no2)cc1,-75.6
19,CCCN(CCC)CCNC(=O)C1CCN(Cc2nc(-c3ccc(Cl)cc3)oc2C)CC1,-60.6
20,CN1CCN(C(=O)C23CCC(C)(c4nc5ccccc5nc42)C3(C)C)CC1 (centres unmarked),-53.3
21,COc1cc(OC)c(C(=O)Nc2cccc(C(C)=O)c2)cc1OC,-9.08
22,CCOC(=O)C1(CCOc2ccccc2)CCN(C(=O)CCSC)CC1,-42
23,CNC(=S)N1CCn2cccc2C1c1cccnc1 (centres unmarked),6.45

row,Structure (SMILES),"hERG current change (%, negative = inhibition) at 10uM [%]"
1,Cc1cccc(CSC2=NCCN2S(=O)(=O)c2ccc(F)cc2)c1,-0.802
2,Cc1cc(C(=O)O)cc(Br)c1N,4.61
3,O=C(c1ccc(F)cc1)N1CCN(c2cnn(-c3ccccc3)c(=O)c2Cl)CC1,-48.6
4,CCCc1cc(=O)oc2c(C)c(OCC(=O)N3C[C@H]4C[C@@H](C3)c3cccc(=O)n3C4)ccc12,-23.9
5,CCC(C#CCN1CCCCC1)(CC)OCCC#N,2.57
6,O=C(COC(=O)CN1C(=O)C2CCCCC2C1=O)Nc1cc(S(=O)(=O)N2CCOCC2)ccc1Cl (centres unmarked),-12.6
7,CC(C)CCN1CCN(Cc2cccn2-c2ccccn2)CC1CCO (centres unmarked),-75.5
8,CCCN1CCN(CCCNC(=O)CCn2nc(-c3ccccc3)ccc2=O)CC1,-47.4
9,COCCNc1nc(-c2ccc(OC)cc2)c(-c2ccc(OC)cc2)s1,15.3
10,Br.CC1CC(C)CN(CC(=O)c2ccc(OC(F)F)cc2)C1 (centres unmarked),-91.5
11,Cc1ccc(-c2csc(NC(=O)C[n+]3cc(-c4ccc(C)cc4)n4c3CCC4)n2)cc1.[Cl-],-72.5
12,CC(=O)N1CCN(c2ccccc2NC(=O)COc2ccc(Br)cc2)CC1,-9.2
13,N#CCCn1cc(C=C2C(=O)NC(=O)NC2=O)c(-c2ccccc2)n1,25.2
14,CCOc1ccccc1C(c1c(O)nc(SC)[nH]c1=O)c1c(O)nc(SC)[nH]c1=O,5.67
15,O=C(O)CC(c1ccc(Cl)cc1)N1C(=O)CCC1=O (centres unmarked),-7.96
16,N#Cc1sc(C(N)=O)c(-c2ccccc2)c1-c1ccccc1,9.86
17,CCCn1c(C(C)NC(=O)c2ccccc2)n[nH]c1=S (centres unmarked),12.7
18,CCCSc1nc2c(c(=O)n(C)c(=O)n2C)n1Cc1ccc(C)cc1,-3.8
19,O=C(CSc1ccccc1C(=O)NCc1ccccc1)NC1CCCCCCC1,-8.1
20,Cc1ccc(NC(=O)CN(C)C(=O)CSc2nc3ccccc3c(=O)n2Cc2ccco2)cc1,-71.1
21,CC(NC(=O)c1ccccc1OC(F)F)c1ccc(-n2ccnc2)cc1 (centres unmarked),-55
22,COc1cc(/C=C/c2cccc[n+]2C)ccc1OCC(=O)Nc1ccccc1C.[I-],8.13
23,COc1ccc(OC)c(NC(=O)CCCCCn2nnc3ccccc3c2=O)c1,-2.09

row,Structure (SMILES),"hERG current change (%, negative = inhibition) at 10uM [%]"
1,COc1ccc(-c2cc(C(F)(F)F)nc(SCC(=O)N(C)Cc3cnn(C)c3C)n2)cc1OC,-42.4
2,CCOC(=O)N1CCN(CC(=O)Nc2ccc(OC)cc2)CC1,-15.2
3,CCOC(=O)N1CCN(C(=O)CSc2nc3c([nH]c4ccccc43)c(=O)n2CC)CC1,-13.8
4,O=C(NC1CCCCC1)C(c1ccc2ncccc2c1)N(Cc1ccc(F)cc1)C(=O)c1cccs1 (centres unmarked),-22
5,NS(=O)(=O)c1ccc(CCNC(=O)c2cc(-c3ccco3)nc3ccccc23)cc1,-58.3
6,CCN(CC)CCCn1c2c(c(SCC(=O)Nc3cc(C)on3)nc1=O)CCC2,-2.43
7,O=S(=O)(c1ccc(Br)c2ccccc12)N1CCOCC1,-11.8
8,O=C(c1ccncc1)c1ccc(N2CCN(C3CC(=O)N(Cc4ccccc4)C3=O)CC2)cc1 (centres unmarked),-76.2
9,Cc1ccc(NC(C)C(=O)N/N=C/c2ccc([N+](=O)[O-])s2)cc1 (centres unmarked),8.3
10,CCCCN(CCCC)CCNC(=O)CN1C(=O)CSc2ccc(S(=O)(=O)N3CCOCC3)cc21,-38.8
11,CCc1nn(CCCC(=O)N2CCC(C)CC2)c(=O)c2cc3occc3n12,-2.71
12,CCOc1ccc(S(=O)(=O)Nc2cccc(C(=O)NCC(c3ccccc3)N(C)C)c2)cc1 (centres unmarked),-12
13,O=C(Nc1ccc(Cl)c(Cl)c1)C1C2C=CC3(O2)C1C(=O)N(CCN1CCCCC1)C3C(=O)NC1CCCCC1 (centres unmarked),-60.8
14,COc1ccc(Cl)c(NCCC(=O)O)c1,15.5
15,O=C(CSc1nc(N2CCOCC2)nc(N2CCOCC2)n1)Nc1ccccc1F,19.2
16,COc1ccc(Cn2c(-c3ccco3)nc3c(c(=O)c4ccccc4n3C)c2=O)cc1,-35.3
17,CC(CCc1ccccc1)NCc1ccc(Cl)cc1Cl.O=C(O)C(=O)O (centres unmarked),-31.5
18,O=C(COC(=O)c1cccs1)Nc1cc(S(=O)(=O)N2CCOCC2)ccc1Cl,-35.5
19,Cc1ccc(NC(=O)c2c([N+](=O)[O-])c(C(C)(C)C)nn2C)c(C)c1,20.7
20,CN(CCc1ccccn1)C(=O)Nc1ccc(C(C)(C)C)cc1,-19.3
21,N#Cc1ccc(CSc2nnc(-c3ccccn3)n2-c2ccccc2)cc1,-42.1
22,CC(C)CCNC(=O)NC(=O)CSc1nnc2ccccn12,15.6
23,CCCCOC(=O)Cn1c(=O)oc2ccc(C)cc21,5.97
